“And” between values parts separate entries of the source, which are not always exact repeats. Equal values may be shown once. Records with an inconclusive call do not appear. Some structures have more than one record in an assay (separate samples or runs), and their calls can disagree. The source made the active and inactive calls. Calls follow the shape of the dose curve; as a rule, active = well fitted curve in the direction sought with a large enough effect in the repeat runs; inconclusive = weak or mixed curves; inactive = no such curve, though single readings can be large; an effect the other way counts as inactive or inconclusive.

For 20 compounds, Potency, max activation and outcome results are on record in PubChem BioAssay (Tox21).

Experiment [1] can be described thus: Caspase-3/7 induction in HepG2 cells by small molecules, qHTS assay (AID 1346978). Also: nearly all actives have a fitted effect of over 15% in size. Summed up: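 Caspase-3/7 induction was measured by Caspase-Glo 3/7 luminescence (30 min, room temperature) after a 17 hr compound exposure of wild-type HepG2 cells seeded at 2,000 per well and pre-incubated 5 hr.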
In general terms: In qHTS, concentration-response curves come from the screen itself.

A short description of experiment [2]: Caspase-3/7 induction in CHO-K1 cells by small molecules, qHTS cell viability counter screen (AID 1346979). Also: nearly all actives have a fitted effect of over 35% in size. Also: potency is read from the fitted curve at half-maximal effect. An outline of the steps:
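To flag cytotoxic compounds, treated CHO-K1 wild-type cells were given CellTiter-Fluor at 16hr and read fluorescently after 1hr at 37C; the caspase-3/7 luminescence was measured in these same wells.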

A short description of experiment [3]: Caspase-3/7 induction in CHO-K1 cells by small molecules, qHTS assay (AID 1346980). Also: nearly all actives have a fitted effect of over 15% in size. Summed up: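 Luminescent Caspase-Glo 3/7 read (30min, room temperature) quantified apoptosis induction. Cells were wild-type CHO-K1, treated with compound for 17hr at 37 C and 5% CO2.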
A short description of experiment [4]: Caspase-3/7 induction in HepG2 cells by small molecules, qHTS cell viability counter screen (AID 1346981). Also: nearly all actives have a fitted effect of over 30% in size. Also: potency is read from the fitted curve at half-maximal effect. Summed up:
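CellTiter-Fluor fluorescence measured viability in the same wells used for Caspase-Glo 3/7. HepG2 (wild type) at 2,000 cells/well were pre-incubated 5 hr, dosed, and given reagent at 16 hr, with 1 hr further at 37C.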

The target of experiment [5] is Nuclear receptor subfamily 1 group I member 2 (Homo sapiens) (UniProt O75469). As to the kind of experiment: Human pregnane X receptor (PXR) small molecule agonists, qHTS assay (AID 1346982). Also: nearly all actives have a fitted effect of over 35% in size. Also: potency is read from the fitted curve at half-maximal effect. Summed up:
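Agonist mode: luminescence from ONE-Glo after 24 h compound exposure at 37C in HepG2 cells carrying hPXR-responsive CYP3A4 luciferase, plated in charcoal-stripped serum medium 5 h beforehand.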

Experiment [6] deals with Nuclear receptor subfamily 1 group I member 2 (Rattus norvegicus) (UniProt Q9R1A7). As to the kind of experiment: Rat pregnane X receptor (rPXR) activation by small molecules, qHTS assay (AID 1346983). Also: nearly all actives have a fitted effect of over 20% in size. The note with it: rPXR luciferase reporter cells, One-Glo luminescence, 24 h; max activation: stronger effect = higher value. Summed up:
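Luminescent readout (One-Glo luciferase, 30 min room temperature) followed 24 hr compound treatment at 37 C of rPXR cells plated 2,000 per well and preincubated 5hr; qHTS format with compounds delivered in DMSO.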

Experiment [7] concerns the target Nuclear receptor subfamily 1 group I member 2 (Homo sapiens) (UniProt O75469). Put plainly: CYP3A4 induction through human pregnane X receptor (PXR) by small molecules, qHTS assay (AID 1346984). Also: nearly all actives have a fitted effect of over 40% in size. An outline of the steps:
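Read-out is luminescence after One-Glo addition, following a 3 hr, 37C incubation with Luciferin-IPA CYP3A4 substrate (3uM final). Before that, compounds were on DPX-2 cells (HepG2 co-transfected with PXR element plus CYP3A4-promoter luciferase) for 24 hr at 37C.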

Experiment [8] has the same target. Put plainly: Human pregnane X receptor (PXR) activation by small molecules, qHTS assay (AID 1346985). Also: nearly all actives have a fitted effect of over 40% in size. An outline of the steps:
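DPX-2 cells (HepG2 co-transfected with a PXR response element and a CYP3A4-promoter luciferase construct) were seeded at 2,000 per well, rested 5 hr at 37C, then exposed to DMSO-dissolved compounds for 24 hr. Activation was read as luciferase luminescence.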

In experiment [9] the target is Cytochrome P450 2D6 (Homo sapiens) (UniProt P10635). As to the kind of experiment: Cytochrome P450 Family 2 Subfamily D Member 6 (CYP2D6) small molecule antagonists: luciferase reporter qHTS assay (AID 1671196). Also: nearly all actives have a fitted effect of over 50% in size. Also: potency is read from the fitted curve at half-maximal effect. Summed up:
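CYP2D6 activity was followed as luminescence from its luciferin product after a 1 h NADPH-driven reaction at room temperature. Enzyme-substrate mix and compound were pre-incubated for 10 min, and the signal was read 20 min after adding detection reagent.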
A general note: In a reporter assay the amount or activity of a reporter protein is the signal.

Experiment [10] has as its target Cytochrome P450 2C19 (Homo sapiens) (UniProt P33261). As to the kind of experiment: Cytochrome P450 Family 2 Subfamily C Member 19 (CYP2C19) small molecule antagonists: luciferase reporter qHTS assay (AID 1671197). Also: nearly all actives have a fitted effect of over 65% in size. Also: potency is read from the fitted curve at half-maximal effect. An outline of the steps: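 Light output is proportional to CYP2C19 activity: proluciferin substrate is converted to luciferin, then detected by a luciferin detection reagent that also stops the 1 h, 37C NADPH-driven reaction. Ketoconazole serves as positive control.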
% is scaled to controls: 0 for no effect and ±100 for the full control effect.

Sequence of Nuclear receptor subfamily 1 group I member 2 (Homo sapiens) (O75469 whole entry, looked up): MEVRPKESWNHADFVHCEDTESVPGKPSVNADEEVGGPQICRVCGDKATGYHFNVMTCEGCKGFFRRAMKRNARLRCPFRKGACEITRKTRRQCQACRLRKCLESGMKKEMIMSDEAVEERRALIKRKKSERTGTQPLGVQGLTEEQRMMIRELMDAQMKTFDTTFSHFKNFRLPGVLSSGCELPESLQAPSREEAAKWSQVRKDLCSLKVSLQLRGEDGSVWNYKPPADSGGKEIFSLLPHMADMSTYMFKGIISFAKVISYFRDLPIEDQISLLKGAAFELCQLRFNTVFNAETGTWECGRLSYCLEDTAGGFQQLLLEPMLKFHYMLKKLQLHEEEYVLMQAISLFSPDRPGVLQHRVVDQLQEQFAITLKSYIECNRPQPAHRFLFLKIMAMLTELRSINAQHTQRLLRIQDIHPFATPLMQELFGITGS
Sequence of Nuclear receptor subfamily 1 group I member 2 (Rattus norvegicus) (Q9R1A7 whole entry, looked up): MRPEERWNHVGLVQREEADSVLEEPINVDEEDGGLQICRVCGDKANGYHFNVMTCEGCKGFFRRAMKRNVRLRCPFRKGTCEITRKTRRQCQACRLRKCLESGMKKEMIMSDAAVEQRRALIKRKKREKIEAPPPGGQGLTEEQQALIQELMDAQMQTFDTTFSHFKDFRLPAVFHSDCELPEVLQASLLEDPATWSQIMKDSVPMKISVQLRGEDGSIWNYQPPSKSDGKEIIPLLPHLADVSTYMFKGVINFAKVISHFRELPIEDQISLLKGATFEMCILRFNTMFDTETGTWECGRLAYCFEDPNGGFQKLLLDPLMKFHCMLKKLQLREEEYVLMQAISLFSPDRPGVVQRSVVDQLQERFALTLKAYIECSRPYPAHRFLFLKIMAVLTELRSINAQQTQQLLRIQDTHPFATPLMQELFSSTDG
Sequence of Cytochrome P450 2D6 (Homo sapiens) (P10635 whole entry, looked up): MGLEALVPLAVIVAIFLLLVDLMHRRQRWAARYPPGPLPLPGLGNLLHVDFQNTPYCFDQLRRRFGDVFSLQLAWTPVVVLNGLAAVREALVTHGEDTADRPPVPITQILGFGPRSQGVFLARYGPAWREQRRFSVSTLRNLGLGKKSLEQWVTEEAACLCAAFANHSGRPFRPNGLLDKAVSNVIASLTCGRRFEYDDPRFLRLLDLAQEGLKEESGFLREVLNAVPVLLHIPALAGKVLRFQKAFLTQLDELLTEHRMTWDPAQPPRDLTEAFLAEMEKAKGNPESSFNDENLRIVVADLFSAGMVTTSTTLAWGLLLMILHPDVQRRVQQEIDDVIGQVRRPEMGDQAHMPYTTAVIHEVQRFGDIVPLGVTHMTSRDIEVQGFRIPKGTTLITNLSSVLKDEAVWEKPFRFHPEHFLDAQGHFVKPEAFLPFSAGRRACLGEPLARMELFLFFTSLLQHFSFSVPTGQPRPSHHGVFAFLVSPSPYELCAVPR
Sequence of Cytochrome P450 2C19 (Homo sapiens) (P33261 whole entry, looked up): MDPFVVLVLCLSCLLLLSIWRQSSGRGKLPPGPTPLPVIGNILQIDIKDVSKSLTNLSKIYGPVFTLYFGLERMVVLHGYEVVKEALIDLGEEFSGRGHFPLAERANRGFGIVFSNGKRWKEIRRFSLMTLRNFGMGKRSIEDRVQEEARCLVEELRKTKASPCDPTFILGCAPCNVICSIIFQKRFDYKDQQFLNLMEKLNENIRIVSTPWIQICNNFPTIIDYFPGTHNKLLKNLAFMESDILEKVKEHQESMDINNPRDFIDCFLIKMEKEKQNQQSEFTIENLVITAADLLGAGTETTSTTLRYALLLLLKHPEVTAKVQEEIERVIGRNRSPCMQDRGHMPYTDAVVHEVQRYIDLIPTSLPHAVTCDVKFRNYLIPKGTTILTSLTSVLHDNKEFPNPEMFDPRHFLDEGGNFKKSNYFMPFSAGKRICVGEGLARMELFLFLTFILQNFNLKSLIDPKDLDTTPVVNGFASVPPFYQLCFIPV

As to `C[C@](N)(Cc1ccc(O)c(O)c1)C(=O)O`, the Potency result in experiment [1], in experiment [2], in experiment [3], in experiment [4], in [5] and in [7] was “inactive” each time. For the same compound, the Potency entry in experiment [9] and in experiment [10] was “inactive” throughout. Moreover, the max activation in [6] is -6.56% (inactive). In addition, in experiment [8], the call was inactive.

`O=C1O[C@H]([C@@H](O)CO)C(O)=C1O`: the Potency entry in experiment [1], in [2], in experiment [3], in [4], in [5] and in experiment [7] was “inactive” throughout. Moreover, the Potency entry in experiment [9] and in experiment [10] was “inactive” each time. Moreover, in [6], the max activation is -0.298% (inactive) and -0.0182% (inactive). In addition, the compound was called inactive in [8].

Take `CCCCC(CC)C(=O)O` (stereo not drawn): the Potency result in [1], in experiment [2], in experiment [3], in experiment [4], in [5] and in experiment [9] was “inactive” each time. Also, in experiment [10], the Potency entry is “inactive”.

Turning to `Cn1c(=O)c2c(ncn2C)n(C)c1=O`, the Potency entry in experiment [1] and in [3] was “inactive” throughout. The Potency in [2] is 61.9 µM (active) and inactive; in experiment [4] it was 61.9 µM (active) and inactive.

Take `CCCCCCCC(=O)OCC(COC(=O)CCCCCCC)OC(=O)CCCCCCC`: the Potency result in [1], in experiment [2], in experiment [3], in experiment [4], in experiment [5] and in experiment [7] was “inactive” in each case. Besides, the Potency result in experiment [9] and in experiment [10] was “inactive” in each case. For the same compound, the max activation in [6] was -1.45% (inactive). The call in [8] was inactive.

As to `Cc1ncc([N+](=O)[O-])n1CCO`, the Potency result in experiment [1], in [2], in experiment [3], in [4], in experiment [5] and in experiment [9] was “inactive” throughout. Besides, in experiment [10], the Potency entry is “inactive”.

Turning to `CC(C)NCC(O)c1ccc(O)c(O)c1` (stereo not drawn), the Potency result in experiment [1], in [2], in experiment [3] and in experiment [4] was “inactive” throughout.

For the compound `Oc1ccccc1`, the Potency result in experiment [1], in experiment [2], in experiment [3] and in experiment [4] was “inactive” in each case.

For `CS(=O)(=O)OCCCCOS(C)(=O)=O`, the Potency entry in [1], in experiment [2], in experiment [3], in [4], in [5] and in [7] was “inactive” in each case. Besides, the max activation in experiment [6] is -4.1% (inactive). The result in experiment [8] was inactive. In addition, the Potency was 35.7 µM (active) in [9]; 56.6 µM (active) and inactive in experiment [10].

With `Cc1cn([C@H]2C=C[C@@H](CO)O2)c(=O)[nH]c1=O`, the Potency result in experiment [1], in experiment [2], in [3], in experiment [5], in experiment [7] and in [9] was “inactive” each time. Further, the Potency entry in experiment [10] was “inactive”. The max activation in [6] is -2.07% (inactive). In addition, the call in experiment [8] was inactive.

For `NS(=O)(=O)O`, the Potency result in experiment [1], in [2], in experiment [3], in experiment [5] and in experiment [9] was “inactive” in each case. Besides, the Potency in [10] is 73.7 µM (active) and inactive.

`CC12CCC(CC1)C(C)(C)O2`: the Potency entry in experiment [1], in experiment [2], in [3], in experiment [5], in [7] and in experiment [9] was “inactive” throughout. For the same compound, the Potency entry in experiment [10] is “inactive”. The max activation in experiment [6] was -0.857% (inactive). Moreover, the call in experiment [8] was inactive.

For `CN1CCC[C@H]1c1cccnc1`, the Potency result in [1], in experiment [2], in experiment [3], in experiment [4], in experiment [5] and in experiment [10] was “inactive” throughout. In experiment [9], the Potency is 35.3 µM (active) and inactive.

Consider `Nc1ccc(O)c([N+](=O)[O-])c1`, for which the Potency entry in experiment [1] and in [3] was “inactive” each time. Also, the Potency in experiment [2] is 47.1 µM (active); in experiment [4], 61.1 µM (active); in experiment [5] it was 19.3 µM (active); in experiment [10], 22.2 µM (active).

In the case of `CNNCc1ccc(C(=O)NC(C)C)cc1`, the Potency entry in experiment [1], in experiment [2], in experiment [3] and in [4] was “inactive” each time. Also, in [6], the max activation was -1.77% (inactive).

As for `CCN(Cc1c(F)cccc1Cl)c1c([N+](=O)[O-])cc(C(F)(F)F)cc1[N+](=O)[O-]`, the Potency entry in experiment [1], in [3] and in experiment [9] was “inactive” each time. The Potency in [2] was 54.5 µM (active); in [5], 8.63 µM (active); in experiment [10], 2.24 µM (active).

As to `CCCc1cc(=O)[nH]c(=S)[nH]1`, the Potency entry in experiment [1], in [2], in experiment [3], in [5], in [7] and in experiment [9] was “inactive” in each case. In addition, the Potency result in experiment [10] was “inactive”. In experiment [6], the max activation was -3.01% (inactive). Also, the result in [8] was inactive.

Consider `CC(=O)CCC(=O)O`, for which the Potency entry in experiment [1], in experiment [2], in experiment [3], in experiment [5], in experiment [7] and in experiment [9] was “inactive” throughout. For the same compound, the Potency result in experiment [10] was “inactive”. For the same compound, the max activation in [6] is -1.2% (inactive). Moreover, the compound was classed as inactive in experiment [8].

For `CCOc1ccc(NC(C)=O)cc1`, the Potency result in experiment [1], in [2], in experiment [3], in experiment [5] and in experiment [9] was “inactive” in each case.

`COc1ccc(C(Cl)=C(c2ccc(OC)cc2)c2ccc(OC)cc2)cc1`: the Potency result in experiment [1], in [2], in [3], in experiment [4] and in experiment [9] was “inactive” each time. For the same compound, the Potency in experiment [10] was 7.93 µM (active) and 12.6 µM (active) and 4.36 µM (active).
